Assay outcomes from PubChem.
Compounds with a hit are over-represented: about 3.4% of the library has one in this group of screens.
Mcl1-Bid inh = Mcl-1/Bid binding inhibitors, primary screen, biochemical, TR-FRET, 1536-well; Induced myeloid leukemia cell differentiation protein Mcl-1 (Homo sapiens), Q07820; AID 1021, 2008; TR-FRET Mcl-1/Bid-Dy647 peptide binding; hit rate 0.97% among 220,000; inhibition, % at 21.7 µM;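 active = compounds that cut the binding signal by more than half at the single screening dose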;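 also: His-tagged Mcl-1 with europium anti-His antibody binding Bid BH3 peptide; 0% = Mcl-1 plus peptide wells and 100% = peptide-only wells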
Mcl1-Noxa inh = Mcl-1/Noxa binding inhibitors, primary screen, biochemical, TR-FRET, 1536-well. TR-FRET Mcl-1/Noxa peptide binding, 2 h. inhibition, % at 21.7 µM. hit rate 1.5% among 220,000. AID 1022, 2008;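 active = compounds that cut the protein-peptide binding signal by more than 50% relative to plate controls in a single-dose test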;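 also: His-tagged Mcl-1 with rhodamine Noxa BH3 peptide and terbium anti-His antibody; 0% = Mcl-1 plus Noxa peptide wells and 100% = peptide-only wells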
p47phox inh = p47phox/p22phox peptide binding inhibitors, primary screen, biochemical, uHTS, NADPH oxidase regulatory subunit. inhibition, % at 24.7 µM. hit rate 0.53% among 220,000. AID 1274, 2008. Neutrophil cytosol factor 1 (Homo sapiens), P14598. fluorescence polarization, 2 h;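 active = inhibition above about 30%, limit read from the data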;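 also: 0% = p47phox with labelled peptide and 100% = labelled peptide alone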
Target sequence (P14598 whole entry, looked up): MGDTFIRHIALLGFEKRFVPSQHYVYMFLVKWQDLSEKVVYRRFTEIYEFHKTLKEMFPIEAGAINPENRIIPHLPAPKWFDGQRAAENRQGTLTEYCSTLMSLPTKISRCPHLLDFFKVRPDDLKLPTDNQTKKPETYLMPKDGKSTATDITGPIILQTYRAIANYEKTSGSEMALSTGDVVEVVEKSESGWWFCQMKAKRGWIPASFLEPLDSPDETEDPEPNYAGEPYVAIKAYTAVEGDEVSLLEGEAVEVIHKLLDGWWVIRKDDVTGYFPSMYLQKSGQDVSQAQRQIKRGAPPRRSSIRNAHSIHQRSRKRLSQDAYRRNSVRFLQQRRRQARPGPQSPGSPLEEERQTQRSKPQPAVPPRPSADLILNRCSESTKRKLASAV
Calpain2 inh = inhibitors of pig calpain II, primary screen, biochemical, fluorogenic peptide substrate, 1536-well; purified calpain II, 30 min; hit rate 0.37% among 220,000; inhibition, % at 16 µM;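 active = inhibition above about 50%, limit read from the data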
Bim-Mcl-1 = inhibitors of Bim peptide binding to Mcl-1, primary screen, biochemical, bead-based flow cytometry, multiplex. Bim peptide-Mcl-1 binding. inhibition, % at 10 µM. hit rate 0.1% among 190,000; in the data active = inhibition above about 40%;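 also: 0% = no compound tracer wells and 100% = peptide blocker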
14-3-3 Bad inh = inhibitors of 14-3-3 zeta/Bad binding, primary screen, biochemical, TR-FRET, bovine 14-3-3 zeta; hit rate 0.71% among 220,000; inhibition, % at 21.7 µM; TR-FRET 14-3-3zeta/Dy647-pBad peptide displacement, 1 h;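 active = inhibition above about 70%, limit read from the data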;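 also: 0% = full 14-3-3 plus peptide FRET controls and 100% = background without 14-3-3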
Target sequence (P63103 whole entry, looked up): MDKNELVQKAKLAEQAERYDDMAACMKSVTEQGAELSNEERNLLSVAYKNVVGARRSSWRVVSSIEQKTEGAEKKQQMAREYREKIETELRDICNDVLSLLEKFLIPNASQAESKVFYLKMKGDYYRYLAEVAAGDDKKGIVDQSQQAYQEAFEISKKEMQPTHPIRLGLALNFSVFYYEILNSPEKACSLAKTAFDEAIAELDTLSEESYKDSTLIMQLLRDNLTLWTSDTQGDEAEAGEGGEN
An asterisk follows results filed as active; . = not tested or not shown; + = active, no number; [ ] = remark or other dose.

SMILES	Mcl1-Bid inh	Mcl1-Noxa inh	p47phox inh	Calpain2 inh	Bim-Mcl-1	14-3-3 Bad inh
COc1cc(/C=C(\C#N)c2nc3ccccc3s2)cc([N+](=O)[O-])c1O	48.5	99.2*	-85.6	-46.4	4.0	27.5
C#CCOCCOCCOCCNc1nc(N2CCN(C(=O)[C@H]([C@@H](C)O)n3cc(CCCCN)nn3)CC2)nc(N2CCN(C(=O)[C@H](Cc3ccc(O)cc3)n3cc(CCO)nn3)CC2)n1	3.6	21.3	-2.0	-13.6	0.0	40.3
CC1C/C(=C/c2ccco2)C(=O)/C(=C/c2ccco2)C1 (stereo unspecified)	-12.8	52.8*	-31.3	-20.4	16.0	-4.0
COc1ccc(CC(=O)NCc2nnc(SCC(=O)Nc3nccs3)n2-c2ccccc2)cc1	-24.2	-5.4	-10.4	-5.1	1.0	5.5
COCCn1nnnc1SCC(=O)Nc1ccc2c(c1)OCO2	-33.8	1.6	-3.5	-11.0	1.0	-5.5
O=C(C1CCCN(Cc2cccnc2)C1)N1CCCCC1 (stereo unspecified)	52.3*	0.8	-9.0	-16.7	-5.0	25.6
O=C(COc1cccnc1[N+](=O)[O-])c1ccc(Cl)s1	80.5*	81.8*	-2.9	3.8	.	25.5
O=C(Nc1nccs1)c1ccc(-c2ccc([N+](=O)[O-])cc2)o1	26.1	65.5*	-22.0	-100.9	1.0	52.1
O=C(c1cccc2nc3ccccc3nc12)N1CCOCC1	3.3	3.9	5.8	12.3	.	0.8
Cc1ccc2c(c1)[nH]c1c(=O)n(Cc3ccco3)cnc12	-31.5	3.8	-11.1	-19.8	.	-2.8
CCN(CC)C(=O)CSc1nnc(-c2cccnc2)n1CCc1ccccc1	-2.7	61.0*	14.9	-5.0	3.0	8.2
CC(C)(C)c1cc(CN2CCN(CCO)CC2)cc(C(C)(C)C)c1O	62.3*	28.4	-8.5	-8.2	-4.0	20.6
O=C1CN(C(=O)CNCc2ccccc2Cl)c2ccccc2N1	27.6	24.4	-5.6	22.1	.	36.6
Cn1cc(CNC(=O)CC2C(=O)NCCN2CC(C)(C)C)cn1 (stereo unspecified)	-21.2	-4.8	4.8	-40.1	0.0	-6.7
COc1ccc(-c2cnnc(N/N=C/c3ccc(O)cc3)n2)cc1	25.4	88.1*	-62.4	-10.0	0.0	36.5
Cc1ccc(C(=O)NNC(=O)c2cc(OCC(F)(F)F)ccc2OCC(F)(F)F)cc1	-14.3	-11.7	-9.4	-4.8	3.0	2.8
CCc1cc(C(N)=S)ccn1	-8.3	53.1*	-6.4	-0.7	-1.0	3.0
CC(=O)c1cc(CN2CCN(C3CCN(C(C)C)CC3)C(CCO)C2)cs1 (stereo unspecified)	-58.8	6.9	-0.5	-19.8	0.0	-3.2
COc1ccc(C2CC(c3cccs3)=NN2C(=O)COC(=O)C2CCCCC2)cc1OC (stereo unspecified)	-8.8	22.1	-15.2	32.8	-2.0	10.4
COc1ccc(-c2nc3cc([N+](=O)[O-])ccc3o2)cc1	-28.5	11.1	-3.9	-6.3	-1.0	-0.5
O=C(N=Nc1c(O)[nH]c2ccc(Cl)cc12)c1cc(-c2cccs2)nc2ccccc12	85.1*	59.7*	69.7*	89.0*	-1.0	88.3*[fluorescence artefact?]
Cc1ccc(-c2cc(-c3ccco3)c(C#N)c(=O)[nH]2)cc1	-32.0	68.0*	-30.7	-329.0	.	26.0
CCOc1cc(N2CCOCC2)c(OCC)cc1NC(=O)c1ccc(OC(C)C)cc1	-37.7	7.7	-1.1	15.9	-1.0	-23.1
O=C(NCCC1=CCCCC1)c1ccc2c(c1)N(Cc1ccccc1)C(=O)CS2	4.4	-7.9	-5.0	59.9*	-5.0	-6.5
CC(C)Cn1c(N)c(C(=O)COC(=O)c2ccc3ccccc3n2)c(=O)n(C)c1=O	-41.5	3.6	-9.2	-95.9	0.0	-4.8
SMILES	Mcl1-Bid inh	Mcl1-Noxa inh	p47phox inh	Calpain2 inh	Bim-Mcl-1	14-3-3 Bad inh
Cc1cc(C(=O)O)ccc1-n1c(C)cc(/C=C(/C#N)C(=O)Nc2ccccc2)c1C	-37.2	23.6	-11.6	58.6*	-6.0	3.4
c1ccc(-n2ncc3c(NCc4cccs4)ncnc32)cc1	1.8	-0.7	-14.5	64.1*	0.0	-9.2
Cc1ccc(Nc2nc(N3CCOCC3)c3ccccc3n2)cc1	-11.6	9.6	-12.9	-1.9	0.0	0.8
Oc1ccc(Nc2nc3ccccc3nc2Nc2ccc(O)cc2)cc1	23.8	82.2*	66.3*	-168.2	1.0	61.5
COc1ccc(-c2cc(C(=O)NC(Cc3cc4ccccc4[nH]3)C(=O)O)c(C)o2)cc1OC (stereo unspecified)	-25.0	22.8	-15.2	51.9*	-9.0	5.8
Clc1ccccc1/C=C/C=N/Nc1nc(N2CCOCC2)nc(N2CCOCC2)n1	-26.4	-3.5	-11.3	-7.5	0.0	-10.1
Cc1nn(CC(=O)c2cccc(Cl)c2)c(C)c1[N+](=O)[O-]	-9.4	-1.1	-21.0	23.6	0.0	-10.1
Cc1ccc2c(CC(=O)OCc3csc(C)n3)coc2c1	-10.2	13.6	-5.2	-8.3	-4.0	12.5
COc1ccccc1NS(=O)(=O)/C=C/c1ccccc1	-12.0	7.1	-9.1	-5.0	-1.0	-23.8
COc1cccc(/C=C2/SC(=O)N(C)C2=O)c1OCc1ccc(C(=O)O)cc1	-19.4	3.1	2.7	-8.9	67.0*	-7.5
O=C(Nc1ccc2oc(-c3ccc(F)cc3)nc2c1)c1ccccc1F	-19.9	-25.1	-23.4	-182.9	4.0	-0.1
COc1ccc(-c2csc(/C(C#N)=C\c3ccc(O)c([N+](=O)[O-])c3)n2)cc1OC	69.6*	102.5*	-16.3	41.5	.	12.1
CC(C)(C)NC(=O)c1ccc(Sc2ccccc2)c([N+](=O)[O-])c1	-16.1	-4.7	1.7	54.1*	0.0	-8.2
O=C(/C=C/c1cccnc1)/C=C/c1cccnc1	-7.2	14.2	-12.1	5.7	.	-2.9
CCOC(=O)c1cc(C#N)c(SCC(=O)OC)[nH]c1=O	71.7*	21.1	-18.9	-32.9	.	32.6
c1ccc2c(c1)ccc1ncccc12	-12.2	15.5	-6.5	-34.4	-2.0	-7.3
CCS(=O)(=O)NCC(c1cccnc1)N1CCN(c2ccccc2)CC1 (stereo unspecified)	-29.6	5.1	-8.9	-16.0	1.0	6.1
COc1ccc(CCNc2nc(C)nc3c2oc2ccccc23)cc1OC	-0.8	26.1	1.2	-42.8	-1.0	75.3*
